# Assay results as given in PubChem BioAssay (NCATS).
# Unmarked numbers belong to inactive results. Inconclusive results are not listed. Entries that show only a call come without a potency. The source made the active and inactive calls. The call rests on the fitted dose curve; in most records, active means well fitted curve in the direction sought with a large enough effect; inconclusive means small, poorly fitted or top-dose-only effect, or another doubt; inactive means no such curve, though single readings can be large; an effect the other way counts as inactive or inconclusive.
# Assays:
# [1] = molecular target: Glutathione peroxidase 1 (Homo sapiens) (UniProt P07203); experiment: Primary qHTS Assay for Inhibitors of Recombinant Selenoprotein Glutathione Peroxidase 1 (GPX1) (AID 1845191); further: nearly all actives have a fitted effect of over 65% in size
# Summary of the method: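 GPX1 10 nM, GR 100 nM, GSH 1 mM, NADPH 0.5 mM, CHP 0.5 mM (final). 30-min cpd preincubation, RT. Ex340/Em450 read t=0, t=15 min.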
# [2] = molecular target: Phospholipid hydroperoxide glutathione peroxidase GPX4 (Homo sapiens) (UniProt P36969); experiment: Primary qHTS Assay for Inhibitors of Recombinant Selenoprotein Glutathione Peroxidase 4 (GPX4) (AID 1845192); further: nearly all actives have a fitted effect of over 65% in size; on activity change, negative = inhibition: series mostly up to about 50 µM
# Summary of the method: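 qHTS, GR-coupled: GPX4 200 nM + cpd 30 min RT → GSH 1 mM, NADPH 0.5 mM, GR 100 nM → CHP 0.5 mM start; fluor 340/450 at t0 and t15 min; no-enzyme wells as control.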
# [3] = molecular target: Luciferin 4-monooxygenase (Photinus pyralis) (UniProt P08659); experiment: Primary firefly luciferase (FLuc) qHTS assay for identification of artifact compounds. (AID 1845220); further: nearly all actives have a fitted effect of over 60% in size; on activity change, negative = inhibition: series mostly up to about 54 µM
# Summary of the method: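 In this counter-screen for luciferase artifacts, test compounds met substrate (10 uM each luciferin and ATP) before 10 nM enzyme started the reaction. Light output was measured 5 min later.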
# [4] = Primary fluorescence-based thiol-reactive (MSTI) qHTS assay for identification of artifact compounds. (AID 1845221); further: nearly all actives have a fitted effect of over 65% in size; further: potency means the concentration at half of the fitted maximal effect;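 on activity change, negative = thiol reactive: series mostly up to about 54 µM; thiol-reactive compounds lower the probe fluorescence signal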
# Summary of the method: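 MSTI probe at 4 uM final in 2% DMSO/PBS pH 7.4; compounds, 1 h at room temperature in dark. Fluorescence Ex/Em 525/598 nm, normalised to Acetyl-MSTI and MSTI, fitted to 4-parameter Hill.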
# [5] = test system: Nanoluciferase (engineered Oplophorus gracilirostris luciferase); experiment: Primary Nanoluciferase (NLuc) qHTS assay for identification of artifact compounds. (AID 1845222);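 further: NLuc secreted into diluted conditioned medium of S16 cells; series mostly up to about 54 µM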
# Summary of the method: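 Using secreted nanoluciferase in S16 culture medium (0.22 um filtered, 1:55 dilution), compounds were preincubated 15 min at RT. Signal was generated with Nano-Glo reagent (1:100) over 5 min.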
# Chain of Glutathione peroxidase 1 (Homo sapiens) (P07203 whole entry, looked up): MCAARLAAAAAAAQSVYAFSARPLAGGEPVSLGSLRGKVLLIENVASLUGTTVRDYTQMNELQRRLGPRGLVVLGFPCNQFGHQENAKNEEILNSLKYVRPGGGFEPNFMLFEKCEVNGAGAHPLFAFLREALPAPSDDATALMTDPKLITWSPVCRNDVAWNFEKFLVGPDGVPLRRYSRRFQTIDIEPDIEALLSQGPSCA
# Chain of Phospholipid hydroperoxide glutathione peroxidase GPX4 (Homo sapiens) (P36969 whole entry, looked up): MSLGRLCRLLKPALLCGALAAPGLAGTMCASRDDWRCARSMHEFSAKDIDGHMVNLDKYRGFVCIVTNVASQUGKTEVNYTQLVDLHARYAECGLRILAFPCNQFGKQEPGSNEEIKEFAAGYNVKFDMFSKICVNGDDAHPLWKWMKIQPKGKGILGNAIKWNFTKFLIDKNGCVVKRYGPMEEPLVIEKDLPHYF
smiles,measurement,setting,value
C=CC(=O)Nc1cc(Nc2nccc(-c3c[nH]c4ccccc34)n2)c(OC)cc1N(C)CCN(C)C,Potency,[1],inactive
same,Potency,[2],inactive
same,Potency,[3],inactive
same,Potency,[4],1.68 µM (active)
same,Potency,[5],inactive
O=C(O)[C@H](Cc1ccc(Nc2nccc3ccncc23)cc1)NC1=C(Br)C(=O)C12CCCCC2,Potency,[1],inactive
same,Potency,[2],inactive
same,Potency,[3],inactive
same,Potency,[4],inactive
same,Potency,[5],inactive
CC1(C)CCC2(C(=O)OC3OC(CO)C(O)C(O)C3O)CCC3(C)C(=CCC4C5(C)CCC(O)C(C)(C(=O)O)C5CCC43C)C2C1O (stereo not given),Potency,[1],inactive
same,Potency,[2],inactive
same,Potency,[3],inactive
same,Potency,[4],inactive
same,Potency,[5],inactive
CCCN1CCN(c2ccc(C(=O)NC3(C(=O)NCC#N)CCCCC3)cc2)CC1,Potency,[1],inactive
same,Potency,[2],inactive
same,Potency,[3],inactive
same,Potency,[4],inactive
same,Potency,[5],inactive
CC(=O)NCC(=O)N1C2CCC1c1cc(Nc3ncc(C(F)(F)F)c(NC4CCC4)n3)ccc12 (stereo not given),Potency,[1],inactive
same,Potency,[2],inactive
same,Potency,[3],inactive
same,Potency,[4],inactive
same,Potency,[5],inactive
C/C=C/C=C/[C@@H]1O[C@](O)([C@H](CC)C(=O)NC/C=C/C=C(\C)[C@@H](OC)[C@@H](C)C2OC(/C=C/C=C/C=C(\C)C(=O)c3c(O)cc[nH]c3=O)[C@H](O)[C@@H]2O)[C@H](O)[C@H](O)C1(C)C (stereo not given in full),Potency,[1],inactive
same,Potency,[2],inactive
same,Potency,[3],inactive
same,Potency,[4],inactive
same,Potency,[5],inactive
CC(=O)O[C@H]1[C@@H](O)[C@H](O[C@H]2[C@@H]3C=CO[C@@H](O[C@H]4O[C@@H](CO)[C@H](O)[C@@H](O)[C@@H]4O)[C@@H]3[C@@]3(CO)O[C@@H]23)O[C@@H](C)[C@@H]1OC(=O)/C=C/c1ccccc1,Potency,[1],inactive
same,Potency,[2],inactive
same,Potency,[3],inactive
same,Potency,[4],7.93 µM (active)
same,Potency,[5],inactive
CO[C@H]1C[C@@H]2CC[C@@H](C)[C@@](O)(O2)C(=O)C(=O)N2CCCC[C@H]2C(=O)O[C@H]([C@H](C)C[C@@H]2CC[C@H](n3cnnn3)[C@H](OC)C2)CC(=O)[C@H](C)/C=C(\C)[C@@H](O)[C@@H](OC)C(=O)[C@H](C)C[C@H](C)/C=C/C=C/C=C/1C,Potency,[1],inactive
same,Potency,[2],inactive
same,Potency,[3],inactive
same,Potency,[4],inactive
same,Potency,[5],inactive
CC(C)=CC/C=C(\C)[C@H]1CC[C@]2(C)[C@@H]1[C@H](O)C[C@@H]1[C@@]3(C)CC[C@H](O)C(C)(C)[C@@H]3[C@@H](O[C@@H]3O[C@H](CO)[C@@H](O)[C@H](O)[C@H]3O)C[C@]12C,Potency,[1],inactive
same,Potency,[2],inactive
same,Potency,[3],inactive
same,Potency,[4],inactive
same,Potency,[5],inactive
CC(=O)N1CCN(Cc2ccc([C@H](C)Nc3nccc(N4C(=O)OC[C@@H]4C(C)C)n3)cc2)CC1,Potency,[1],inactive
same,Potency,[2],inactive
same,Potency,[3],inactive
same,Potency,[4],inactive
same,Potency,[5],inactive
Cn1cc(S(=O)(=O)c2ccc(Cl)cc2)c2cccc(N3CCNCC3)c21,Potency,[1],inactive
same,Potency,[2],inactive
same,Potency,[3],inactive
same,Potency,[4],inactive
same,Potency,[5],inactive
C[C@@H]1O[C@@H](O[C@H]2[C@H](O)[C@@H](O)[C@H](OC[C@H]3O[C@@H](OC(=O)[C@]45CCC(C)(C)C[C@H]4C4=CCC6[C@@]7(C)CC[C@H](O[C@@H]8OC[C@H](O)[C@H](O[C@@H]9O[C@H](CO)[C@@H](O)[C@H](O)[C@H]9O)[C@H]8O)[C@@](C)(CO)C7CC[C@@]6(C)[C@]4(C)CC5)[C@H](O)[C@@H](O)[C@@H]3O)O[C@@H]2CO)[C@H](O)[C@H](O)[C@H]1O (stereo not given in full),"activity, negative = inhibition",[1],-7.31% [at 9.52 µM]
same,"activity change, negative = inhibition",[2],-3.72% [at 9.73 µM]
same,"activity change, negative = inhibition",[3],2.93% [at 11.6 µM]
same,"activity change, negative = thiol reactive",[4],205% [at 11.5 µM]
same,"activity, negative = inhibition",[5],3.4% [at 11.6 µM]
CC[C@H](CO)Nc1nc(NCc2ccc(-c3ccccn3)cc2)c2ncn(C(C)C)c2n1,Potency,[1],inactive
same,Potency,[2],inactive
same,Potency,[3],inactive
same,Potency,[4],inactive
same,Potency,[5],inactive
C[C@@H]1O[C@@H](O[C@H]2[C@H](O)[C@@H](O[C@@H]3O[C@H](CO)[C@@H](O)[C@H](O[C@@H]4O[C@H](CO)[C@@H](O)[C@H](O)[C@H]4O)[C@H]3O)[C@H](O[C@H]3CC[C@@]4(C)C(=CC[C@@H]5C4CC[C@@]4(C)C5C[C@@H]5OC6(CC[C@@](C)(CO[C@@H]7O[C@H](CO)[C@@H](O)[C@H](O)[C@H]7O)O6)[C@@H](C)[C@@H]54)C3)O[C@@H]2CO)[C@H](O)[C@H](O)[C@H]1OC1OC(CO)C(O)C(O)C1O (stereo not given in full),"activity, negative = inhibition",[1],1.32% [at 9.52 µM]
same,outcome,[2],inactive [at 9.73 µM]
same,"activity change, negative = inhibition",[3],2.07% [at 11.6 µM]
same,"activity change, negative = thiol reactive",[4],23.9% [at 11.5 µM]
same,"activity, negative = inhibition",[5],1.98% [at 11.6 µM]
CC1CCC2(C=O)C(CO)=CCCC2C1(C)CC(=O)O (stereo not given),Potency,[1],inactive
same,Potency,[2],inactive
same,Potency,[3],inactive
same,Potency,[4],3.36 µM (active)
same,Potency,[5],inactive
CNC(=O)c1ccccc1Nc1cc(Nc2ccc(N3CCOCC3)cc2OC)ncc1C(F)(F)F,Potency,[1],inactive
same,Potency,[2],inactive
same,Potency,[3],inactive
same,Potency,[4],1.5 µM (active)
same,Potency,[5],inactive
COC1C(=O)CCC2(CO2)C1(O)C1(C)OC1CC=C(C)C (stereo not given),Potency,[1],inactive
same,Potency,[2],inactive
same,Potency,[3],inactive
same,Potency,[4],11.9 µM (active)
same,Potency,[5],inactive
CC(=O)N1CCN(C(=O)Cc2ccc(Nc3ncc(F)c(Nc4ccc(C(=O)Nc5ccccc5Cl)cc4)n3)cc2)CC1,Potency,[1],inactive
same,Potency,[2],inactive
same,Potency,[3],inactive
same,Potency,[4],inactive
same,Potency,[5],inactive
